Source: PubChem (National Center for Advancing Translational Sciences (NCATS))
gsp antag – antagonizes gsp, the McCune-Albright syndrome mutation; gsp-mutant cells, cAMP HTRF, 30 min; Potency, µM (top dose mostly 76.9 µM), without a hit: top-dose activity change, negative = inhibition, hits mostly inhibitors; actives 0.4% (n = 340,000); calls by dose curve; cell line not stated here;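 note: intracellular cAMP measured with PDE inhibitor Ro 20-1724 present during compound exposure; potency is the fitted concentration of half-maximal effect; % is set by controls: 0 for no effect and ±100 for the full control effect; nearly all actives have a fitted effect of over 65% in size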
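Cells in G418 medium, seeded 16-24 h, 37C; buffer exchange to DPBS + 1 mM CaCl2, 0.5 mM MgCl2, 0.05% BSA; cpds in DMSO + […] (300 uM stock), 30 min 37C; HTRF cAMP detection.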
RXFP1 antag – RXFP1 (human) relaxin receptor antagonism; Q9HBX9; HEK293-RXFP1, relaxin-stimulated cAMP HTRF, 30 min; stronger effect = lower value; activity change, negative = inhibition, % at 57.5 µM; actives 0.59% (n = 350,000); AID 1259400;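 active = activity change of -60% or lower, but not beyond a set lower limit; inconclusive = change between -60% and -40%, or beyond the set limit; inactive = change above -40%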; note: % is set by controls: 0 for no effect and ±100 for the full control effect
Target sequence (Q9HBX9 whole entry, looked up): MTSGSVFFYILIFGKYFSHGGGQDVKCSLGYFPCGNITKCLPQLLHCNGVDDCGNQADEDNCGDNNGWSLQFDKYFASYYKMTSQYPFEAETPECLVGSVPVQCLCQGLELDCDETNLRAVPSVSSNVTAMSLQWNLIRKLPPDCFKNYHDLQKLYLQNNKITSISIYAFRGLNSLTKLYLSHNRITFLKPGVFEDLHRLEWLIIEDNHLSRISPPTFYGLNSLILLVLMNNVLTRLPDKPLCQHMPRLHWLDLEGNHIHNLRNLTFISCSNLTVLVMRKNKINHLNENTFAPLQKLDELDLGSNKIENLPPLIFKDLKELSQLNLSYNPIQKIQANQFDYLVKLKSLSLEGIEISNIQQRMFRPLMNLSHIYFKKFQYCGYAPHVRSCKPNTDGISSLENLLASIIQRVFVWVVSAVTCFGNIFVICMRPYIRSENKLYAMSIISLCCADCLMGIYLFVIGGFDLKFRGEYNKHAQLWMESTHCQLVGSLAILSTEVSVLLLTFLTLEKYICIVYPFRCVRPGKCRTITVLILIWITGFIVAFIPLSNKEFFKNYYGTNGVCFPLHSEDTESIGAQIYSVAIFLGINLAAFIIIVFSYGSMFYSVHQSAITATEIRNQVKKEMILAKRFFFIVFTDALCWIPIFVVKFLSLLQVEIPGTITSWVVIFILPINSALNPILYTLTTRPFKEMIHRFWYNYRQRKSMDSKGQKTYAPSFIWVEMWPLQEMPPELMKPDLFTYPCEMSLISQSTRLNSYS
gsp agonist – agonists of gsp mutant (McCune-Albright syndrome); gsp mutant cells, cAMP HTRF, 30 min; Potency, µM (highest dose often 76.9 µM), without a hit: at the top dose activation (cAMP increase), most hits filed as activators; actives 0.13% (n = 340,000); active = well fitted activation curve with a large enough effect; inconclusive = small, poorly fitted or top-dose-only effect, or another doubt; inactive = no such curve, though single readings can be large or run the other way; cell line not stated here;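 note: phosphodiesterase inhibitor Ro 20-1724 added with compounds to block cAMP breakdown; potency is the fitted concentration of half-maximal effect; nearly all actives have a fitted effect of over 60% in size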
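Cells in DMEM/10% FBS with G418 were pretreated with compounds in DMSO plus […] (300 uM stock) for 30 min at 37C. cAMP was measured by HTRF (cAMP-d2 plus anti-cAMP antibody-K) after 30 min at room temperature.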
Giardia kill – kills Giardia lamblia. Giardia lamblia trophozoite viability. activity change, % at 7.66 µM, hits read low. actives 0.15% (n = 340,000). AID 540267; in the data active = activity change below about -80%; inconclusive = between about -30% and that limit;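 note: parasites exposed to compound for two days anaerobically before the ATP read; % is set by controls: 0 for no effect and ±100 for the full control effect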
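Giardia trophozoites, 100 cells per well, were exposed to compounds for 48 hrs at 37 deg C under anaerobic conditions; viability was then read as ATP content by bioluminescence after 15-30 min at room temperature.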
RXFP1 agonist – RXFP1 (human) receptor agonism; Potency, µM (titrated, usually from 57.5 µM), inactives show top-dose activation, actives largely listed as activators; AID 2676; HEK293T-RXFP1 cAMP TR-FRET, 30 min; response scale: percent of porcine relaxin response, buffer zero; actives 0.3% (n = 370,000); Q9HBX9; active = well fitted activation curve with a large enough effect; inconclusive = small, poorly fitted or top-dose-only effect; note: potency is the fitted concentration of half-maximal effect; % is set by controls: 0 for no effect and ±100 for the full control effect; nearly all actives have a fitted effect of over 60% in size
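cAMP rise read by TR-FRET after 30 min, 37C compound exposure (up to 58 uM) in RXFP1-transfected HEK293 cells with Ro 20174 present. EC50 from Hill-equation fits, with 29 nM porcine relaxin as 100% and buffer as basal.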
FBPA coupling cs – coupling enzyme interference in Giardia aldolase counter-screen | activity change, negative = inhibition, % at 58.2 µM, hits read low | coupling enzyme system counterscreen, AmpLite Red fluorescence | actives 0.67% (n = 290,000); in the data active = activity change below about -30%; note: % is set by controls: 0 for no effect and ±100 for the full control effect
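First, compound is pin-transferred into glyceraldehyde-3-phosphate coupling-enzyme reagent at 57.5 uM final and held 10 min at RT. Next, substrate, coupling system and AmpLite Red are added. After 20 min RT, fluorescence (525/598 nm) is read.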
* marks the source's active call; other numbers are inactive results; ? = inconclusive; . = no result given; [ ] = another dose, or the depositor's remark. In the library only some 1.6% were active in any assay of this set; here they are far more common.

SMILES	gsp antag	RXFP1 antag	gsp agonist	Giardia kill	RXFP1 agonist	FBPA coupling cs
O=C(NCCc1csc(-c2ccc(F)cc2)n1)c1cccs1	.	-61*	.	.	1%	.
CCOC(=O)c1c(NC(=O)CSc2n[nH]c(CNc3ccccc3)n2)sc(C)c1C	-4%	?	1%	-1	-2%	1
CCN1C2OC3OC4C(OC3OC2N(CC)S1(=O)=O)N(CC)S(=O)(=O)N4CC (stereo not given)	1%	-13	4%	0	-1%	2
C=C1C(=O)C23CCC4C(C)(C(=O)OC)CCCC4(C)C2CCC1(O)C3 (stereo not given)	7%	-92*	9%	-7	.	.
COc1ccccc1N1CCN(C2=Nc3cccc4cccc2c34)CC1	-24%	-32	-10%[15.4 µM]	-6	0%	-18
CC(Oc1cccnc1[N+](=O)[O-])C(=O)Nc1ccc(F)cc1 (stereo not given)	2%	?	43%	?	0%	.
CCOP1(=O)OCC2OC(n3cnc4c(N)ncnc43)C(O)C2O1 (stereo not given)	31%	32	112%[15.4 µM]	3	10µM*	-1
Cc1ccc(SCCC(=O)N/N=C/c2cccnc2)cc1	6%	4	-4%	0	0%	-32*
CCOC(=O)c1[nH]c2ccccc2c1NC(=O)c1ccccc1OC	.	.	.	.	-2%	.
Brc1ccc(-c2cn3nc4c(nc3n2)CCCC4)cc1	-3%	1	-24%	-12	2%	-7
CC1CCC2C(=O)OC(CO)CN2C1c1ccc(Br)cc1 (stereo not given)	.	.	.	.	.	-3
CNC(=O)c1ccc2nc(-c3ccco3)c(-c3ccco3)nc2c1	.	.	.	5	.	.
COCCCn1c(=S)[nH]c2sc3c(c2c1=O)CCCS3	4%	-2	18%[15.4 µM]	-1	16µM*	2
CCOC(=O)c1c(C)oc2c1c(C(c1cccnc1)N1CCN(C)CC1)c(O)c1ccccc12 (stereo not given)	.	.	.	.	0%	-13
CCCNC(=O)C1CCC(Cn2c(=O)c3sccc3n(CC(=O)NCc3cccc(OC)c3OC)c2=O)CC1 (stereo not given)	.	.	.	.	22µM*	.
Cc1ccc(CNC(=O)CCc2nnc3ccc(NCCCN4CCCC4=O)nn23)cc1	6%	-9	-33%	16	?	.
COc1cc(CNn2nnnc2N)cc(Br)c1OCc1c(Cl)cccc1Cl	40µM*	-13	-3%	3	1%	-5
O=C(COC(=O)/C=C/c1ccc([N+](=O)[O-])cc1)Nc1ccc2[nH]c(=O)[nH]c2c1	2%	-69*	0%	-5	0%	.
O=C(Cn1cnc2c(nc3n2CCCCC3)c1=O)Nc1ccc(F)c(Cl)c1	.	-9	.	.	16%	.
O=C(Nc1ccc2nc(-c3ccco3)c(-c3ccco3)nc2c1)N1CCN(c2ccccn2)CC1	-19%	.	-14%	-20	2%	-41*
COc1ccc(CNC(=O)c2sc3nc4n(c(=O)c3c2C)CCCCC4)cc1	.	-5	.	.	11%	.
Cc1ccc(Cl)cc1NC(=O)CN1C(=O)C(C)(C)c2cc(S(=O)(=O)N3CCCCC3)ccc21	.	-4	.	.	0%	.
COC(=O)c1cc(NC(=O)Nc2cccc(Cl)c2)ccc1Cl	25µM*	5	-4%	-4	1%	-2
COc1ccc(/C=C2\SC(=O)N(CCC(=O)Nc3ccccc3)C2=O)cc1OC	?	4	?	-6	-12%	0
CC(=O)OC1C=C[C@@H](OC(C)=O)C1 (stereo not given in full)	.	.	.	.	.	-1
SMILES	gsp antag	RXFP1 antag	gsp agonist	Giardia kill	RXFP1 agonist	FBPA coupling cs
COc1ccccc1NC(=O)C(C)OC(=O)c1cc2ccccc2[nH]1 (stereo not given)	35µM*	-31	-8%	22	1%	.
CNC(=O)c1nc(C)n(-c2ccc(Cl)cc2Cl)n1	17%	-11	15%[15.4 µM]	10	-4%	3
Cc1ccc(N2C(=O)N3[C@H](c4cccc(C)c4)[C@@H]4C(=O)N(Cc5ccccc5)C(=O)[C@@H]4[C@]3(C)C2=O)cc1	-2%	.	-22%	-10	1%	.
CCOCCn1c(C2CCN(CCc3ccc(C(C)(C)C(=O)O)cc3)CC2)nc2ccccc21	.	-2	.	.	.	.
Cc1cc(=O)n2nc(N3CCCC3C(=O)Nc3ccccc3C)sc2n1 (stereo not given)	4%	7	13µM*	-11	?	2
CC(C)Cn1c(/C=C/c2ccccc2)nc2ccccc21	?	-66*	21%	-26	4%	-7
CCOC(=O)NNc1ccc2nonc2c1[N+](=O)[O-]	-23%	9	20%	3	1%	-44*
Cc1cc(Br)ccc1NC(=O)CN(C)C(=O)C1CCN(c2ncnc3sc(C)c(C)c23)CC1	32µM*	-19	1%	25	.	.
Cc1ccccc1OCCC(=O)OCC(=O)c1c(N)n(CC(C)C)c(=O)n(C)c1=O	32µM*	-10	-2%[15.4 µM]	6	.	.
CCCCCCn1c(/C=C/c2ccccc2)nc2ccccc21	.	-35	.	-16	8%	.
CCOC(=O)c1nc(Nc2cc(C)cc(C)c2)c2ccccc2n1	7.9µM*	-31	-5%[15.4 µM]	7	1%	0
CC(C)CCC(O)(c1ccccc1)C(CN1CCOCC1)c1ccccc1 (stereo not given)	-5%	-80*	-4%[15.4 µM]	7	-1%	0
Cc1ccc(S(=O)(=O)N(C(=O)c2ccco2)c2cc3sc(=O)oc3c3ccccc23)cc1	10%	-79*	4%	-1	4%	-15
O=C(CSc1nnnn1-c1ccccc1)CSc1nnnn1-c1ccccc1	-7%	-1	1%	-7	2%	2
